Compound activity as filed in PubChem BioAssay.
Rows were chosen to be rich in hits. Some 11% of all compounds tested hit in one or more screens of this group.
ALDH1A1 inh = inhibitors of human aldehyde dehydrogenase 1A1 | 7.3% of 220,000 active | P00352 | Purified ALDH1A1, NADH fluorescence, propionaldehyde substrate | Potency, µM (doses to about 75.3 µM), without a hit: top-dose activity, negative = inhibition, usual class: inhibitors;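 also: potency is read from the fitted curve at half-maximal effect; plate controls were no enzyme wells and a reference inhibitor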
Target sequence (P00352 whole entry, looked up): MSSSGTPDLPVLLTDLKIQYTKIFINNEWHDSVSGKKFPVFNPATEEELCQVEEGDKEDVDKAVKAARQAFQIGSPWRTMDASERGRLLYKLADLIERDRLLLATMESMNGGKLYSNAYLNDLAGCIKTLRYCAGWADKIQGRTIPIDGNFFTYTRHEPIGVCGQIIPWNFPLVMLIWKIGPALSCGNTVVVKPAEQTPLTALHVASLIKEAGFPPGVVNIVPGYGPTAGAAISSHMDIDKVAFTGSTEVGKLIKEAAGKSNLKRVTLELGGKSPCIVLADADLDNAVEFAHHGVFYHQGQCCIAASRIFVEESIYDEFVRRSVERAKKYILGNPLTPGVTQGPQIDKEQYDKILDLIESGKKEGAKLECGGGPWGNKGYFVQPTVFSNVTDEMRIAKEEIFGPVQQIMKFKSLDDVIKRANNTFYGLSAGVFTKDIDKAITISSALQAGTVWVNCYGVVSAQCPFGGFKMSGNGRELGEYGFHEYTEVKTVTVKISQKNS
IMPase cell inh = membrane-permeable compound that blocks inositol monophosphatase; AID 901; CHO-M1 cells, IP1 accumulation, HTRF TR-FRET ratio; P97697; inhibition (IP1 accumulation), % at 46.1 µM; 120,000 tested, under 10 active; active = well fitted curve in the direction sought with a large enough effect in the signal ratio, not every such curve was filed as active; inconclusive = small, poorly fitted or top-dose-only effect, or a change in a side signal; inactive = no such curve, though single readings can be large or run the other way; the % refers to the signal ratio;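 also: cells stimulated with carbachol in lithium chloride buffer; plate controls were DMSO basal wells for no effect and reference inhibitor wells for full effect; higher means more IMPase inhibition seen as more IP1 and lower FRET ratio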
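CHO-M1, 2000 cells/well, cultured 16–30 h; cpd up to 46 uM; carbachol (50 uM solution, stimulation buffer w/ 50 mM LiCl, pH 7.4), 30 min 37C; IP-One TR-FRET, 10 min RT; Ex 320/Em 665, 620; Hill-fit AC50.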
PNC assembly inh = blocks assembly of the perinucleolar compartment | PC3M PTB-GFP, PNC prevalence imaging, 16 h; stronger effect = lower value | activity change (PNC), negative = inhibition, % at 10 µM | 3.1% of 140,000 active | AID 2417;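 active = readout at or below -70, meaning at least 70% loss of cells showing the perinucleolar compartment, a nuclear body marking cancer cells; inconclusive = readout between -30 and a set limit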;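 also: plate controls were DMSO wells for no effect and camptothecin positive control wells for full effect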
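PC3M cells stably expressing PTB-GFP, 750–1000 cells/well, treated 16 h at 37 °C with compound (23 nl of library stock), in duplicate. After paraformaldehyde fixation and Hoechst stain, imaged at 20x; PNC prevalence scored by image analysis.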
ALOX12 inhib = inhibitors of human 12-lipoxygenase (ALOX12) | P18054 | purified 12-hLO, xylenol orange hydroperoxide absorbance | Potency, µM (doses to about 57.1 µM), for the others: at the top dose activity change, negative = inhibition, hits mostly inhibitors | 0.12% of 150,000 active; active = well fitted curve in the direction sought with a large enough effect; inconclusive = small, poorly fitted or top-dose-only effect, or another doubt; inactive = no such curve, though single readings can be large; an effect the other way counts as inactive or inconclusive; also: potency is read from the fitted curve at half-maximal effect; nearly all actives have a fitted effect of over 55% in size
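150 nM 12hLO, 25 mM Hepes pH 7.0 + 0.01% Triton X-100; cpd preinc 15 min RT; 40 uM arachidonic acid, 30 min RT; Fe-XO 30 min; A573/A405 ratio as read-out.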
HPGD block = blocks human HPGD enzyme activity; P15428; purified HPGD, NADH fluorescence kinetic, PGE2 substrate; Potency, µM, for inactives: at the highest dose activity change, negative = inhibition, hits mostly inhibitors; 4.3% of 150,000 active; AID 894; also: potency is read from the fitted curve at half-maximal effect
Target sequence (P15428 whole entry, looked up): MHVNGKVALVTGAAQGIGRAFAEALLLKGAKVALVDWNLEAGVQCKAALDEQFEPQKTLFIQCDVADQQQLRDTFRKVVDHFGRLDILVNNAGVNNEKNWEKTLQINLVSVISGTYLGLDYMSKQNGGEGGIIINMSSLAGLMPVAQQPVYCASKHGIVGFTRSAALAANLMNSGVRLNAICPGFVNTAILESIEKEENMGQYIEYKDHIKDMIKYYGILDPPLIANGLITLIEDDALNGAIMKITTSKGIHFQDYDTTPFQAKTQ
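20 nM HPGD preincubated 15 min at room temperature with compound in 50 mM Tris-HCl pH 8, 0.01% Tween 20. Started with 1 mM NAD+ and 30 uM prostaglandin E2; NADH fluorescence (360/450 nm) read 5 times over 30-s intervals, last minus first.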
IMPase Li cell = cell-permeable IMPase inhibitors with lithium potentiation; CHO-M1 cells, IP1 TR-FRET (IP-One), carbachol + lithium; Potency, µM (highest dose often 59.4 µM), without a hit: at the highest dose activity, negative = IMPase inhibition, usual class: inhibitors; 0.35% of 210,000 active; active = well fitted curve in the direction sought with a large enough effect; inconclusive = small, poorly fitted or top-dose-only effect, or another doubt; inactive = no such curve, though single readings can be large; an effect the other way counts as inactive or inconclusive;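 also: IP1 builds up when IMPase is blocked and the TR-FRET signal falls; potency is read from the fitted curve at half-maximal effect; plate controls were basal vehicle for no effect and high inhibitor control for full effect; nearly all actives have a fitted effect of over 50% in size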
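Test compounds were applied to CHO-M1 cells previously cultured for 16–30 h at 2000 per well. A small lithium amount accompanied them; after 30 min at 37C, IP1 was quantified by TR-FRET.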
* marks the source's active call; other numbers are inactive results; [ ] = remark or other dose. Unless noted, calls follow the shape of the dose curve; as a rule, active = well fitted inhibition curve with a large enough effect (not every such curve was filed as active); inconclusive = small, poorly fitted or top-dose-only effect, or another doubt; inactive = no such curve, though single readings can be large or run the other way. Unless noted, % is scaled to controls: 0 for no effect and ±100 for the full control effect.

Results for COc1ccc(-c2nn(CCC#N)cc2/C=N/O)cc1OC ?
ALDH1A1 inh: 18µM*; IMPase Li cell: inconclusive

How did CCn1cnc2c(=O)oc3ccc(S(=O)(=O)Nc4ccc(OC)cc4)cc3c21 do in these assays?
IMPase cell inh: 7

What do the screens show for `S=c1[nH]nc(-c2cccnc2)n1/N=C/c1cccs1`?
ALDH1A1 inh: inconclusive; IMPase cell inh: 7; PNC assembly inh: 77; ALOX12 inhib: -2%; HPGD block: -15%; IMPase Li cell: 5%[38.3 µM]

Results for CCC(CCC(C)C1CCC2C3CC=C4CC(OC(C)=O)CC[C@@]4(C)C3CC[C@@]12C)C(C)C (stereo not given in full) ?
ALDH1A1 inh: 13%; ALOX12 inhib: -2%; HPGD block: -11%; IMPase Li cell: 2%

What do the screens show for `CN(c1ccccc1)S(=O)(=O)c1cccc(NC(=O)c2cc(=O)c3ccccc3o2)c1`?
ALDH1A1 inh: inconclusive; IMPase Li cell: 15%

Results for C=CCn1c(SCc2cc(C(C)=O)ccc2OCC)nc2ccccc2c1=O ?
ALDH1A1 inh: 2.2µM*; PNC assembly inh: inconclusive; ALOX12 inhib: 1%; HPGD block: -12%; IMPase Li cell: 30%

Results for CCOC(=O)/C(C#N)=C/c1ccc(OCC(=O)Nc2ccc(C)c(C)c2)c(OC)c1 ?
ALDH1A1 inh: inconclusive; PNC assembly inh: -22; ALOX12 inhib: -2%; HPGD block: inconclusive; IMPase Li cell: 4%

Results for CCOC(=O)c1c(CC(C)C)csc1/N=C/C1C(=O)CC(C)(C)CC1=O ?
ALDH1A1 inh: 6.3µM*; IMPase Li cell: -3%

Results for Cc1cc(C)c(NS(=O)(=O)c2ccc(NC(=O)CCC(=O)O)cc2)c(C)c1 ?
ALDH1A1 inh: 7%; IMPase Li cell: -8%

What do the screens show for `O=C(Nc1ccc(S(=O)(=O)Nc2ncccn2)cc1)c1ccc(S(=O)(=O)N2CCCC2)cc1`?
ALDH1A1 inh: 25µM*; IMPase Li cell: 4%

How did COc1ccc(NC(=O)c2c(NC(=O)C(F)(F)F)sc3c2CCCCC3)cc1 do in these assays?
IMPase cell inh: 3

Results for COc1ccc(CNC(=O)CCSCc2cccc(Cl)c2)c(OC)c1 ?
ALDH1A1 inh: inconclusive; IMPase cell inh: inconclusive; PNC assembly inh: -24; ALOX12 inhib: -10%; HPGD block: 28µM*; IMPase Li cell: 10%

What do the screens show for `Nc1ccnc2c1ncn2[C@@H]1O[C@H](CO)[C@@H](O)[C@H]1O`?
ALDH1A1 inh: 7%; IMPase Li cell: 16%

How did O=C(Nc1nnc(-c2ccccc2F)s1)C1CCCO1 (stereo not given) do in these assays?
ALDH1A1 inh: 20µM*; IMPase cell inh: -1; PNC assembly inh: 52; ALOX12 inhib: -3%; HPGD block: -20%; IMPase Li cell: 6%

Results for Cc1ccc(-n2c(SCC(N)=O)nc3c([nH]c4ccccc43)c2=O)cc1 ?
ALDH1A1 inh: 11µM*; IMPase cell inh: 1; PNC assembly inh: inconclusive; ALOX12 inhib: -11%; HPGD block: -5%; IMPase Li cell: 17%[38.3 µM]

What do the screens show for `COc1ccccc1-n1c(C)cc(C=O)c1C`?
ALDH1A1 inh: 14µM*; IMPase cell inh: 2; PNC assembly inh: 2; ALOX12 inhib: 3%; HPGD block: -7%; IMPase Li cell: 34%[38.3 µM]

Results for Cc1nn(-c2ccccc2)c2sc(C(=O)Nc3cccc(Br)c3)cc12 ?
IMPase cell inh: 1

Results for O=C(OCC(=O)N1CCc2ccccc21)c1c2c(nc3ccccc13)CCCC2 ?
ALDH1A1 inh: 3%; IMPase cell inh: 7; PNC assembly inh: -110*; ALOX12 inhib: -5%

How did Cc1cc(NS(=O)(=O)c2ccc(CC(C)C)cc2)no1 do in these assays?
ALDH1A1 inh: 6%; IMPase cell inh: -2; PNC assembly inh: -29; ALOX12 inhib: 3%; HPGD block: 4%; IMPase Li cell: 19%[38.3 µM]

Results for CC(C)(C)C1CCc2onc(C(=O)NC3CCCC3)c2C1 (stereo not given) ?
ALDH1A1 inh: -7%; IMPase cell inh: 9; PNC assembly inh: -15; ALOX12 inhib: -8%; HPGD block: -6%; IMPase Li cell: 7%[38.3 µM]

How did COc1ccc(NS(=O)(=O)c2cccc(NC(=O)c3ccc(S(=O)(=O)N4CCCCCC4)cc3)c2)cc1 do in these assays?
ALDH1A1 inh: inconclusive; PNC assembly inh: -112*; ALOX12 inhib: -1%; HPGD block: -13%; IMPase Li cell: 11%

What do the screens show for `O=S1(=O)C[C@@H](O)[C@@H](Nc2ccc(Cl)cc2)C1`?
ALDH1A1 inh: 11µM*; IMPase cell inh: 8; PNC assembly inh: inconclusive; ALOX12 inhib: 3%; HPGD block: -14%; IMPase Li cell: 18%[38.3 µM]

How did O=S(=O)(CCc1ccccc1)c1nnnn1C1CCCCC1 do in these assays?
ALDH1A1 inh: -13%; HPGD block: 0%; IMPase Li cell: 22%

How did CCOc1ccc2nc(SCCNS(=O)(=O)c3ccccc3)sc2c1 do in these assays?
ALDH1A1 inh: 1%; PNC assembly inh: -113*; ALOX12 inhib: -6%; HPGD block: -4%; IMPase Li cell: 16%

What do the screens show for `CN1CCN(C(=O)c2nc3ccc(Cl)cc3[nH]2)CC1`?
ALDH1A1 inh: -2%; ALOX12 inhib: -3%; HPGD block: -17%; IMPase Li cell: -1%

How did Clc1ccc(OCc2nn3c(C4CCCCC4)nnc3s2)cc1 do in these assays?
ALDH1A1 inh: 18µM*; IMPase cell inh: 3; PNC assembly inh: -16; ALOX12 inhib: -4%; HPGD block: 20µM*; IMPase Li cell: 11%

What do the screens show for `CCNc1ncc2nc(-c3ccccc3)c(=O)n(C3CC3)c2n1`?
ALDH1A1 inh: inconclusive; ALOX12 inhib: -1%; HPGD block: inconclusive; IMPase Li cell: -26%

Results for CN(Cc1cnccn1)Cc1nc(Cc2cccc(F)c2)no1 ?
ALDH1A1 inh: 1%
